This passage reports growth inhibition, inhibition and outcome results from PubChem BioAssay.

Experiment [1] in a line: antimalarial activity against Dd2 strain (AID 2302;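 active = growth inhibition above 50% at the single 2 µM test dose, taken to imply half-maximal potency below 2 µM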;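 note: 0% = DMSO untreated growth and 100% = chloroquine plus artemisinin killed control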). The conditions noted are these: P. falciparum Dd2 in RBCs, LDH growth readout, 72 h; at 2 µM; hits give high values.
Experiment [2] in a line: HepG2 cytotoxicity, primary screen, cytotoxicity control for P. falciparum antimalarial project, cell-based, ATP luminescence (AID 2303;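 active = inhibition above 50%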;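 note: 0% = DMSO wells and 100% = digitonin-killed cells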). The note with it: HepG2 viability, 24-48 h, at 10 µM, hits give high values.
The target in experiment [3] is L-lactate dehydrogenase (Plasmodium falciparum (isolate CDC / Honduras)) (UniProt Q27743). The experiment can be described thus: PfLDH activity inhibition – cell lysate, 3D7 strain, counter-screen for P. falciparum growth inhibition project (AID 2304).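 Note: 0% = vehicle and 100% = reference inhibitor.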 The conditions noted are these: P. falciparum 3D7 crude extract, LDH APAD/NBT absorbance; at 2 µM; hits give high values.
Sequence of L-lactate dehydrogenase (Plasmodium falciparum (isolate CDC / Honduras)) (Q27743 whole entry, looked up): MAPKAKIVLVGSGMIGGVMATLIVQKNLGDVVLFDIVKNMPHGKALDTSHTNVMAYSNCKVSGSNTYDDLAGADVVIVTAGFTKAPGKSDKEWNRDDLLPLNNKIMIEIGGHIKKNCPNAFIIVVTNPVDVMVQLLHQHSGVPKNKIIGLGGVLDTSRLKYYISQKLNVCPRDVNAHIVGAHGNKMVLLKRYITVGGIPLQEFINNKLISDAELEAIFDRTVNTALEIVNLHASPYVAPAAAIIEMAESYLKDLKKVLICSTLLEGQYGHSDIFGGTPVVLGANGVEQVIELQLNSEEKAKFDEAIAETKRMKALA

Experiment [4] is described as follows: inhibition of 3D7 malaria parasite growth – strain 3D7 (AID 2306).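 Note: 0% = DMSO wells and 100% = chloroquine plus artemisinin control wells.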 The conditions noted are these: P. falciparum 3D7 erythrocytic growth, LDH absorbance, 72 h; at 2 µM; hits give high values.
Experiment [5] concerns the target Calcium-dependent protein kinase 1 (Plasmodium falciparum (isolate 3D7)) (UniProt P62344). The experiment can be described thus: PfCDPK1 kinase inhibitors, biochemical, TCAMS library (AID 1159585; cut-off not given, nearly all actives have IC50 up to about 0.98 µM;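 note: inhibitors leave more ATP so luminescence rises with inhibition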). The note with it: recombinant PfCDPK1, Kinase-Glo ATP depletion luminescence.
Experiment [6] addresses Plasmodium falciparum protein kinase 6 (PK6, PF3D7_1337100) (UniProt Q8IDW1). As to the kind of experiment: PfPK6 kinase inhibitors, biochemical, TCAMS library (AID 1159586). The note with it: recombinant PfPK6, Kinase-Glo ATP depletion luminescence.
Experiment [7] concerns the target Protein kinase 7 (PK7), Plasmodium falciparum 3D7 (PF3D7_0213400) (UniProt Q7YTF7). As to the kind of experiment: inhibition of Plasmodium PK7 catalytic activity – biochemical, TCAMS antimalarial set, Kinase-Glo luminescence (AID 1159587). The conditions noted are these: recombinant PfPK7, Kinase-Glo ATP depletion luminescence.
Experiment [8] has as its target Calcium-dependent protein kinase 4 (Plasmodium falciparum (isolate 3D7)) (UniProt Q8IBS5). The experiment can be described thus: PfCDPK4 kinase inhibitors, biochemical, TCAMS library (AID 1159588; cut-off not given, nearly all actives have IC50 up to about 0.91 µM). The conditions noted are these: recombinant PfCDPK4, Kinase-Glo ATP depletion luminescence.

Values without a mark were called inactive. For part of these data: Entries with a potency or affinity are not part of this list. Activity calls are given as the source filed them. Unless noted, the rule behind the calls is not given here.

Sequence of Plasmodium falciparum protein kinase 6 (PK6, PF3D7_1337100) (Q8IDW1 1-305): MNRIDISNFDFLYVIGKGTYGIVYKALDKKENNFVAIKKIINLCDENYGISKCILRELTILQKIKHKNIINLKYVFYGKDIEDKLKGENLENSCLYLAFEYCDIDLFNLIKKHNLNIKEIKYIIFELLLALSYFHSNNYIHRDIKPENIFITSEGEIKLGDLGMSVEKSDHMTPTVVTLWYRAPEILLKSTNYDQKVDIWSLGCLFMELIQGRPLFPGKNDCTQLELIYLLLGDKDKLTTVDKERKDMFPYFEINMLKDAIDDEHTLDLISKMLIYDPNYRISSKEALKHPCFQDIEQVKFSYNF
Sequence of Protein kinase 7 (PK7), Plasmodium falciparum 3D7 (PF3D7_0213400) (Q7YTF7 1-343): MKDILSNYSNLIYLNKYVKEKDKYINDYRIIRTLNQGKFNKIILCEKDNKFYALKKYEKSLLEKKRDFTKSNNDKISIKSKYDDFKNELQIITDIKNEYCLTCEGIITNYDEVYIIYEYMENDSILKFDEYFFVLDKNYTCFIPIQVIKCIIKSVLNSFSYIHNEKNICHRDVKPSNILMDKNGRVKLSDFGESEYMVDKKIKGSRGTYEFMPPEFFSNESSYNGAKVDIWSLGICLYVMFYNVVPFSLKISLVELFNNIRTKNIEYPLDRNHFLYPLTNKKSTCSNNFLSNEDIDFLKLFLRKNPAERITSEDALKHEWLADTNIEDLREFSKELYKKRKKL
Sequence of Calcium-dependent protein kinase 1 (Plasmodium falciparum (isolate 3D7)) (P62344 whole entry, looked up): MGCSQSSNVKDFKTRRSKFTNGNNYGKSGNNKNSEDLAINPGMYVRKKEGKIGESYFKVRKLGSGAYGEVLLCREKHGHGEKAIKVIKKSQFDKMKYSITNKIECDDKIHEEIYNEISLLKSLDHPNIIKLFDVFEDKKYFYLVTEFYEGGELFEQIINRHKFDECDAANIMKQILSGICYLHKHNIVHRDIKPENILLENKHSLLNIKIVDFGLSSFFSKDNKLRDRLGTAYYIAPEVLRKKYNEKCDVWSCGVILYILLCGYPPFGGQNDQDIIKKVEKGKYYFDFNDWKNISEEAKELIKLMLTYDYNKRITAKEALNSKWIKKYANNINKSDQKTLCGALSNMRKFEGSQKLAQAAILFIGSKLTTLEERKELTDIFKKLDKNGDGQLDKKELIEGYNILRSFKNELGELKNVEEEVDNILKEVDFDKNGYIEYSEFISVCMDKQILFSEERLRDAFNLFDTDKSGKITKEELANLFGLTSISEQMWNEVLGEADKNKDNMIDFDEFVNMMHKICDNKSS
Sequence of Calcium-dependent protein kinase 4 (Plasmodium falciparum (isolate 3D7)) (Q8IBS5 whole entry, looked up): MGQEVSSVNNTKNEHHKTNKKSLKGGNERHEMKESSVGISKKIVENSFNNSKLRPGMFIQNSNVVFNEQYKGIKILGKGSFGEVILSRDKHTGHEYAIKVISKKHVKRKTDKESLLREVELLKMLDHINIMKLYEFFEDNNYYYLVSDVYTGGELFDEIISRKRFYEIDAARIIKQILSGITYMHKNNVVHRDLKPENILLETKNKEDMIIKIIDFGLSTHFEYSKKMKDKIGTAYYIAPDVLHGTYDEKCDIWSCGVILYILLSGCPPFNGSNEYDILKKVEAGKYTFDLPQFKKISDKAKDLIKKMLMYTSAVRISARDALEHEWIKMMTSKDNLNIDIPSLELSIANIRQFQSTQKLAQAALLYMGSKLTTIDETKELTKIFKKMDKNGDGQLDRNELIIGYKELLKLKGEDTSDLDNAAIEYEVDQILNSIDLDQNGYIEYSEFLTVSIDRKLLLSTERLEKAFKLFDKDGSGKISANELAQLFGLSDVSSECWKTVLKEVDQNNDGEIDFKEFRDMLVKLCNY

On to `COc1nc2c(N3CCN(CCNCc4ccc5c(n4)NC(=O)CO5)CC3)ccnc2cc1F`, for which the values for the growth inhibition in experiment [1] and in experiment [4] were 9% and 101% (active), respectively. For the same compound, the inhibition in experiment [2] is 18%; in experiment [3], -2%. Further, the result in experiment [5], in experiment [6], in experiment [7] and in experiment [8] was inactive.
As to `CC(=O)Oc1ccc(C(=O)Oc2ccccc2C#CC#N)cc1OC(C)=O`, the growth inhibition in experiment [1] is 61% (active); in experiment [4] it was 93% (active). Further, the inhibition in experiment [2] was 23%; in experiment [3], -1%. The result in experiment [5], in experiment [6], in experiment [7] and in experiment [8] was inactive.
Turning to `CC(=O)Nc1ccc(NC(=O)c2cc(-c3cc(Cl)ccc3O)n[nH]2)cc1`, the growth inhibition in experiment [1] and in experiment [4] was 100% (active) each time. The inhibition was 1% in experiment [2] and -2% in experiment [3]. The result in experiment [5], in experiment [6], in experiment [7] and in experiment [8] was inactive.
Take `Clc1ccc2c(N3CCCNCC3)ccnc2c1`: the results for the growth inhibition in experiment [1] and in experiment [4] were 99% (active) and 100% (active), respectively. In addition, the inhibition is 11% in experiment [2] and -1% in experiment [3]. The result in experiment [5], in experiment [6], in experiment [7] and in experiment [8] was inactive.
Consider `CCOC(=O)C(CO)NC(=O)c1ccc([N+](=O)[O-])o1` (centres undefined), for which the growth inhibition was 2% in experiment [1] and 96% (active) in experiment [4]. In addition, the inhibition was -5% in experiment [2] and 8% in experiment [3]. Moreover, the outcome in experiment [5], in experiment [6], in experiment [7] and in experiment [8] was inactive.
`CN1Cc2ccc(NS(=O)(=O)c3ccc(-c4ccoc4)cc3)cc2C1`: the growth inhibition in experiment [1] is 2%; in experiment [4], 97% (active). Further, the inhibition is -3% in experiment [2] and -2% in experiment [3]. Besides, the outcome in experiment [5], in experiment [6], in experiment [7] and in experiment [8] was inactive.
Turning to `CCCCCCN1CCC(NCc2ccc(C(F)(F)F)cc2)CC1`, the growth inhibition in experiment [1] was 47%; in experiment [4], 100% (active). In addition, the figures for the inhibition in experiment [2] and in experiment [3] were 11% and -2%, respectively. The result in experiment [5], in experiment [6], in experiment [7] and in experiment [8] was inactive.
As for `CCN(CC)C(=O)C1CCN(C(C(=O)N2CCN(CC(=O)N3CCCC3)CC2)c2cc3ccccc3o2)CC1` (centres undefined), the growth inhibition is 4% in experiment [1] and 98% (active) in experiment [4]. Also, the figures for the inhibition in experiment [2] and in experiment [3] were -11% and -7%, respectively. Besides, the outcome in experiment [5], in experiment [6], in experiment [7] and in experiment [8] was inactive.
Turning to `COc1cccc(O)c1CN1CCC2(CCCN(Cc3ccc(F)cc3)C2)C1` (centres undefined), the growth inhibition was 72% (active) in experiment [1] and 98% (active) in experiment [4]. Further, the values for the inhibition in experiment [2] and in experiment [3] were 21% and 1%, respectively. Besides, the outcome in experiment [5], in experiment [6], in experiment [7] and in experiment [8] was inactive.
Regarding `CC1CC(NCCCNc2cc(=O)c3ccccc3[nH]2)c2cc(Cl)c(Cl)c(Cl)c21` (centres undefined), the results for the growth inhibition in experiment [1] and in experiment [4] were 69% (active) and 100% (active), respectively. The inhibition is 0% in experiment [2] and 3% in experiment [3]. The outcome in experiment [5], in experiment [6], in experiment [7] and in experiment [8] was inactive.
Turning to `CCCCc1ccc(Cc2cnc3nc(N)nc(N)c3c2C)cc1`, the values for the growth inhibition in experiment [1] and in experiment [4] were 5% and 96% (active), respectively. Moreover, the inhibition was 64% (active) in experiment [2] and 5% in experiment [3]. The result in experiment [5], in experiment [6], in experiment [7] and in experiment [8] was inactive.
On to `O=C(Nc1ccc(-c2csc(-c3nc4ccccc4[nH]3)c2)cc1)Nc1ccsc1`, for which the growth inhibition is 17% in experiment [1] and 101% (active) in experiment [4]. Moreover, the inhibition in experiment [2] is 50% (active); in experiment [3], -1%. Also, the result in experiment [5], in experiment [6], in experiment [7] and in experiment [8] was inactive.
In the case of `CN1CCC(N(Cc2ccc(-c3ccc(C(F)(F)F)cc3)cc2)C(=O)Cn2cc(Cc3cnn(C)c3)c(=O)nc2SCc2cccc(F)c2F)CC1`, the growth inhibition in experiment [1] was 91% (active); in experiment [4], 88% (active). For the same compound, the inhibition in experiment [2] is 68% (active); in experiment [3] it was 7%. The result in experiment [5], in experiment [6], in experiment [7] and in experiment [8] was inactive.
For the compound `COc1cc(Nc2nccc(N3CCC(NC(=O)C(C)c4ccc(Cl)cc4)C3)n2)cc(OC)c1OC` (centres undefined), the growth inhibition is 90% (active) in experiment [1] and 97% (active) in experiment [4]. Moreover, the values for the inhibition in experiment [2] and in experiment [3] were 2% and -7%, respectively. In addition, the outcome in experiment [5], in experiment [6], in experiment [7] and in experiment [8] was inactive.
Turning to `O=S(=O)(c1ccccc1C(F)(F)F)C1C[C@H]2CC[C@@H](C1)N2S(=O)(=O)c1ccc(Cl)c(C(F)(F)F)c1` (some centres undefined), the values for the growth inhibition in experiment [1] and in experiment [4] were 99% (active) and 97% (active), respectively. Besides, the inhibition was 4% in experiment [2] and -3% in experiment [3]. Moreover, the result in experiment [5], in experiment [6], in experiment [7] and in experiment [8] was inactive.
In the case of `Cc1cc(OCCCN2CCC(NS(=O)(=O)c3cc(Br)c(Cl)s3)CC2)c2ccccc2n1`, the growth inhibition is 39% in experiment [1] and 95% (active) in experiment [4]. Besides, the results for the inhibition in experiment [2] and in experiment [3] were 5% and 3%, respectively. Moreover, the outcome in experiment [5], in experiment [6], in experiment [7] and in experiment [8] was inactive.
As for `Cc1cc(N[C@@H](CC(C)C)C(=O)NCc2cccs2)nc(NCCc2ccccc2)n1`, the growth inhibition in experiment [1] is 8%; in experiment [4] it was 94% (active). Further, the figures for the inhibition in experiment [2] and in experiment [3] were 1% and -2%, respectively. For the same compound, the result in experiment [5], in experiment [6], in experiment [7] and in experiment [8] was inactive.
As for `O=C(c1ccc(Br)o1)N1N=C(c2cccs2)CC1c1ccc(Br)cc1` (centres undefined), the results for the growth inhibition in experiment [1] and in experiment [4] were 45% and 96% (active), respectively. Moreover, the inhibition in experiment [2] was 5%; in experiment [3] it was -4%. In addition, the outcome in experiment [5], in experiment [6], in experiment [7] and in experiment [8] was inactive.
